For assay [1] the following is noted: Ebola virus entry assay, green fluorescence channel.
For assay [2] the following is noted: Ebola virus entry assay, blue channel fluorescence.
For assay [3] the following is noted: Ebola virus entry assay, ratio channel.
For assay [4] the following is noted: Ebola virus entry assay, reporter ratio channel; Channel type: primary.

Values without a mark were called inactive. For part of these data: Entries with a potency or affinity are not part of this list. Active and inactive are the calls of the source. No rule for the calls is given here.

As a reminder, the AC50 is the midpoint of the concentration-response curve, whichever way the signal moves.
For efficacy in this document: 0% is about no effect.

Take `COc1cc(C(=O)OCCCN2CCCN(CCCOC(=O)c3cc(OC)c(OC)c(OC)c3)CC2)cc(OC)c1OC`: the efficacy in assay [1] was 89.6%. The results for the concentration at half-maximal activity (AC50) in assay [2], in assay [3] and in assay [4] were 17.8 µM (active), 12.6 µM (active) and 12.6 µM (active), respectively.

Regarding `CCOc1ccc(Cc2nccc3cc(OCC)c(OCC)cc23)cc1OCC`, in assay [1], the efficacy is 94.1%. Moreover, the AC50 in assay [2] and in assay [4] was 39.8 µM (active) throughout. Moreover, in assay [3], the result was inactive.

In the case of `CCN(CC)CCOCCOC(=O)C1(c2ccccc2)CCCC1`, the efficacy in assay [1] is 62.4%. Moreover, the AC50 in assay [2], in assay [3] and in assay [4] was 10 µM (active) throughout.

In the case of `CN(C)CCN(Cc1ccc(Cl)cc1)c1ccccn1`, the efficacy in assay [1] is 58.3%. Further, the AC50 was 17.8 µM (active) in assay [2], 14.1 µM (active) in assay [3] and 14.1 µM (active) in assay [4].

In the case of `O=C(c1cc(O)c(O)c(O)c1)c1ccc(O)c(O)c1O`, the efficacy in assay [1] was 38.9%. The AC50 in assay [2], in assay [3] and in assay [4] was 1.78 µM (active) in each case.

Regarding `CN1CCC(=C2c3ccccc3Sc3ccccc32)CC1`, the efficacy in assay [1] is 61.5%. The results for the AC50 in assay [2], in assay [3] and in assay [4] were 8.91 µM (active), 5.01 µM (active) and 5.01 µM (active), respectively.

As for `Clc1ccc2c(c1)CCc1cccnc1C2=C1CCNCC1`, the efficacy in assay [1] was 49.7%. Besides, the AC50 in assay [2] is 7.08 µM (active); in assay [3], 7.94 µM (active); in assay [4] it was 7.94 µM (active).

For the molecule `COCC(=O)O[C@]1(CCN(C)CCCc2nc3ccccc3[nH]2)CCc2cc(F)ccc2[C@@H]1C(C)C`, the efficacy in assay [1] was -180%. The AC50 in assay [2], in assay [3] and in assay [4] was 2.24 µM (active) each time.

Consider `c1cc(CN2CCCCC2)cc(OCCCNc2nc3ccccc3s2)c1`, for which the efficacy in assay [1] is 69.1%. In addition, the AC50 in assay [2], in assay [3] and in assay [4] was 12.6 µM (active) each time.

In the case of `COc1ccc(CCN2CCC(Nc3nc4ccccc4n3Cc3ccc(F)cc3)CC2)cc1`, the efficacy in assay [1] was -220%. The values for the concentration at half-maximal activity (AC50) in assay [2], in assay [3] and in assay [4] were 5.01 µM (active), 2.82 µM (active) and 2.82 µM (active), respectively.

For `CN1CCCC(n2nc(Cc3ccc(Cl)cc3)c3ccccc3c2=O)CC1` (stereo not given), the efficacy in assay [1] is 78.3%. The AC50 in assay [2], in assay [3] and in assay [4] was 3.16 µM (active) in each case.

As to `CCN(CCCc1ccccc1)CCCc1ccccc1`, in assay [1], the efficacy was 48.4%. Moreover, the AC50 in assay [2] is 5.62 µM (active); in assay [3], 4.47 µM (active); in assay [4] it was 4.47 µM (active).

For `CC(C(O)c1ccccc1)N(C)CCOC(c1ccccc1)c1ccccc1` (stereo not given), the efficacy in assay [1] is 65%. The concentration at half-maximal activity (AC50) in assay [2] was 3.16 µM (active); in assay [3], 2.82 µM (active); in assay [4] it was 2.82 µM (active).

Take `CC1=C(CC(=O)O)c2cc(F)ccc2/C1=C\c1ccc(S(C)=O)cc1` (stereo not given): the efficacy in assay [1] is 55.9%. Moreover, the molecule was called inactive in assay [2], in assay [3] and in assay [4].

On to `CC(=O)c1ccc2c(c1)N(CCCN(C)C)c1ccccc1S2`, for which, in assay [1], the efficacy is 87%. Moreover, the AC50 in assay [2], in assay [3] and in assay [4] was 12.6 µM (active) in each case.

In the case of `Cc1ccc(C(=O)Oc2ccc(C(O)CNC(C)(C)C)cc2OC(=O)c2ccc(C)cc2)cc1` (stereo not given), in assay [1], the efficacy is 67.4%. For the same molecule, the AC50 in assay [2] is 3.98 µM (active); in assay [3], 3.55 µM (active); in assay [4], 3.55 µM (active).

For the molecule `CCC(C(=O)OCCN1CCOC(c2ccccc2)C1C)c1ccccc1` (stereo not given), the efficacy in assay [1] was 88.5%. In addition, the AC50 in assay [2] is 22.4 µM (active); in assay [3] it was 28.2 µM (active); in assay [4], 28.2 µM (active).

As for `Nc1c2ccccc2nc2ccccc12`, the efficacy in assay [1] was 59%. Besides, the outcome in assay [2], in assay [3] and in assay [4] was inactive.

As to `CNCCC(Oc1ccccc1OC)c1ccccc1` (stereo not given), in assay [1], the efficacy is 84.9%. In addition, the AC50 in assay [2] is 22.4 µM (active); in assay [3], 17.8 µM (active); in assay [4], 17.8 µM (active).

Consider `Cc1c(C(=O)NN2CCCCC2)nn(-c2ccc(Cl)cc2Cl)c1-c1ccc(Cl)cc1`, for which the efficacy in assay [1] was 55.3%. In addition, the AC50 in assay [2] was 14.1 µM (active); in assay [3], 11.2 µM (active); in assay [4], 11.2 µM (active).

Regarding `CCN(CC)CCCC(C)Nc1c2ccc(Cl)cc2nc2ccc(OC)cc12` (stereo not given), the efficacy in assay [1] is 40.6%. The half-maximal activity concentration (AC50) in assay [2], in assay [3] and in assay [4] was 25.1 µM (active) throughout.

`CN(CCCN1c2ccccc2CCc2ccccc21)CC(=O)c1ccc(Cl)cc1`: the efficacy in assay [1] was 78.9%. Also, the values for the AC50 in assay [2], in assay [3] and in assay [4] were 22.4 µM (active), 25.1 µM (active) and 25.1 µM (active), respectively.

As to `OCCN1CCN(CCCN2c3ccccc3C=Cc3ccccc32)CC1`, the efficacy in assay [1] is 49.7%. In addition, the AC50 in assay [2], in assay [3] and in assay [4] was 14.1 µM (active) throughout.

As to `CN(C)CC/C=C1\c2ccccc2Sc2ccc(Cl)cc21`, the efficacy in assay [1] was -98.3%. Also, the concentration at half-maximal activity (AC50) in assay [2], in assay [3] and in assay [4] was 3.16 µM (active) each time.

`O=C(c1ccc(F)cc1)C1CCN(CCn2c(=O)[nH]c3ccccc3c2=O)CC1`: the efficacy in assay [1] was 78.1%. Besides, the AC50 was 28.2 µM (active) in assay [2], 17.8 µM (active) in assay [3] and 17.8 µM (active) in assay [4].

Turning to `CCCN(CCC)C(=O)C(CCC(=O)OCCCN1CCN(CCOC(=O)Cc2c(C)n(C(=O)c3ccc(Cl)cc3)c3ccc(OC)cc23)CC1)NC(=O)c1ccccc1` (stereo not given), the efficacy in assay [1] is 156%. In addition, the AC50 in assay [2] is 6.31 µM (active); in assay [3], 5.62 µM (active); in assay [4] it was 5.62 µM (active).

As to `CN(C)c1ccc(C(=C2C=CC(=[N+](C)C)C=C2)c2ccc(N(C)C)cc2)cc1`, the efficacy in assay [1] is -158%. For the same molecule, the values for the AC50 in assay [2], in assay [3] and in assay [4] were 5.01 µM (active), 3.55 µM (active) and 3.55 µM (active), respectively.

As to `OC(CCN1CCCCC1)(c1ccccc1)c1ccccc1`, the efficacy in assay [1] is 36.7%. Also, the values for the AC50 in assay [2], in assay [3] and in assay [4] were 31.6 µM (active), 28.2 µM (active) and 28.2 µM (active), respectively.

In the case of `CC(C)(C)C(=O)OCOC(=O)C1N2C(=O)CC2S(=O)(=O)C1(C)C` (stereo not given), the efficacy in assay [1] was 65.1%. The AC50 is 3.98 µM (active) in assay [2], 3.16 µM (active) in assay [3] and 3.16 µM (active) in assay [4].

Regarding `Cc1nc(C2CCCCC2)c(-c2ccc(S(N)(=O)=O)c(F)c2)o1`, in assay [1], the efficacy is 44.4%. Also, the AC50 in assay [2] is 39.8 µM (active); in assay [3], 31.6 µM (active); in assay [4] it was 31.6 µM (active).

The values are drawn from PubChem BioAssay (NCATS).
